In PubChem BioAssay AID1259318 (Sanford-Burnham Center for Chemical Genomics, 2017):
In all, about 370,000 compounds went through this assay and about 3,000 (0.81%) were called active. For the sample, actives were picked, then their nearest neighbours and some compounds at random. Values without a mark were called inactive.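 How the source made its calls: active means activity above about 14% (limit read from the data; passing the limit was not always enough); inactive means the rest.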

molecular target: Nuclear receptor subfamily 1 group D member 1 (Homo sapiens) (UniProt P20393); experiment: Rev-erbα–DNA interaction modulation – biochemical, FITC-DNA, fluorescence polarization, uHTS, primary screen (AID 1259318); settings: Rev-erbα–FITC-DNA binding, 90 min, at 10 µM, hits give high values;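 further: 0% = DMSO wells with 35 nM protein and 100% = DMSO wells with 750 nM protein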
Sequence (P20393 whole entry, looked up): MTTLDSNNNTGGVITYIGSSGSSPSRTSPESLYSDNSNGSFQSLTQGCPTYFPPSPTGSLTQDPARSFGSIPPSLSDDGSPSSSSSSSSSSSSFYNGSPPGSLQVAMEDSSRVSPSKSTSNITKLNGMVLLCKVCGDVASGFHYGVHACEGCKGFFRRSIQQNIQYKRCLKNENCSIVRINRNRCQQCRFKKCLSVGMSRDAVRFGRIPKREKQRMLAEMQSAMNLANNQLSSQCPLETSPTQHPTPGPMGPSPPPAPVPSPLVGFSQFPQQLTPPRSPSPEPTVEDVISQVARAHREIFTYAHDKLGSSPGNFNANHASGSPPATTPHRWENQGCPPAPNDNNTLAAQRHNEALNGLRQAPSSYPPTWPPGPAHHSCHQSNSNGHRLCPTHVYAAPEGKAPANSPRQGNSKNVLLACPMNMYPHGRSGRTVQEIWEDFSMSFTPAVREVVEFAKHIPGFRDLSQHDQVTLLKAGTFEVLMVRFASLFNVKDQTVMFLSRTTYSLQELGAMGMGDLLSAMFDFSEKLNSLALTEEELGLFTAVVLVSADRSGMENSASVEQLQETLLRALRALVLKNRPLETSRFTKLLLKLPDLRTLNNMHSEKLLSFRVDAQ

Compared with CCc1c(-c2ccccc2)nc(N)c(C#N)c1-c1cccs1, CN1CCc2nc(SC(C(=O)O)c3ccccc3)c(C#N)c(-c3cccs3)c2C1 (stereo not given) is lower in activity: 12% for the first, -2.52% for the second.

Compared with C=CCOc1cccc(CNn2cn[nH]c2=S)c1, Cn1c(-c2sccc2OCc2cccc(C(F)(F)F)c2)n[nH]c1=S is higher in activity: -6% for the first, -0.5% for the second.

First: CN(C(=O)COC(=O)Cn1cnc2c1c(=O)n(C)c(=O)n2C)C1(C#N)CCCCC1
Second: CCOC(=O)Cn1c(=O)oc2cc(S(=O)(=O)NCC3CCCO3)ccc21 (stereo not given)
The activity of the first is higher: 0.32% for the first, -1.52% for the second.

First: O=C(CSc1ccc(-c2ccc(F)cc2)nn1)Nc1ccc2c(c1)OCCO2
Second: Cc1ccc(-n2c(COc3ccccc3)nnc2SCC(=O)Nc2ccc3c(c2)OCCO3)cc1
The activity of the first is lower: -5.86% for the first, 1.23% for the second.

First: CC(=O)c1cc2c(cc1NC(=O)Cn1nc(-c3ccc(F)cc3)ccc1=O)OCO2
Second: CS(=O)(=O)c1ccc(-c2nnn(CC(=O)Nc3ccc4c(c3)OCCO4)n2)cc1
The activity of the first is lower: 1.35% for the first, 6.46% for the second.

First: CC(C)C(C#CC1CC1)N(Cc1ccc2c(c1)OCO2)C(N)=NC(=O)/C=C/c1cccc(C(F)(F)F)c1 (stereo not given)
Second: CN(CC1CCCN(CCc2cccc(C(F)(F)F)c2)C1)C(=O)c1ccc2nc[nH]c2c1 (stereo not given)
The activity of the first is lower: -2.7% for the first, 4.2% for the second.

Compared with O=C(CSc1ncnc2c1oc1ccccc12)NC1CCCC1, COc1ccc(S(=O)(=O)N2CCOCC2)cc1NC(=O)CSc1ncnc2ccccc12 is lower in activity: -1.38% for the first, -2.02% for the second.

First: CC(C)CCSc1ncnc2c1oc1nc3c(cc12)COC(C)(C)C3
Second: CSc1ncnc2c1ncn2CC(=O)C1CCC2C3CCC4=CC(=O)CCC4(C)C3CCC12C (stereo not given)
The activity of the first is higher: 0.04% for the first, -3.58% for the second.

Going from COCCN1C2=C(COC(C)(C)C2)C(=S)NC1c1ccccc1 (stereo not given) to CC(C)C[C@@H]1Cc2[nH][nH]c(=O)c2[C@H](CCc2ccccc2)O1, the activity falls from 1.37% to -3.25%.

First: COc1ccccc1NC(=O)c1c(Br)cnn1C
Second: COc1ccccc1NC(=O)C(CC(=O)O)Cc1cc(C)cc(C)c1 (stereo not given)
The activity of the first is higher: 2.04% for the first, -2.91% for the second.

Compared with O=C(CCc1ccc(S(=O)(=O)N2CCOCC2)cc1)Nc1ccc2ccccc2c1, Cc1ccccc1N1CCN(S(=O)(=O)c2ccc3ccccc3c2)CC1 is higher in activity: -2.19% for the first, 3.07% for the second.

Compared with O=C(NC1CC1)C(Cc1ccccc1)NS(=O)(=O)c1ccccc1F (stereo not given), CC(Sc1ccccc1F)C(=O)Nc1cccc(S(=O)(=O)N2CCOCC2)c1 (stereo not given) is lower in activity: 3.33% for the first, -3.07% for the second.

First: CC(C(=O)N=Nc1c(O)n(C)c2ccc(Br)cc12)n1cnc2ccccc2c1=O (stereo not given)
Second: CSc1ccccc1NC(=O)CN(C)CC(=O)Nc1cccc(Br)c1
The activity of the first is higher: 2.88% for the first, -5.77% for the second.

First: COc1ccccc1C(=O)Nc1ccnn1C1CCN(Cc2cnn(C)c2)CC1
Second: COc1cccc(N2CCN(CC(=O)Nc3ccnn3C3CCCC3)CC2)c1
The activity of the first is lower: 4.21% for the first, 5.07% for the second.

First: C#CCNc1nc(C(C)C)nc2c1nnn2Cc1ccccc1F
Second: CCCNC(=O)CCc1c(C)nc2c(c(C)nn2-c2ccccc2)c1C
The activity of the first is higher: 2.17% for the first, -3.83% for the second.

First: CCCCCCCCCOC1OC(CO)C(O)C(O)C1NC(C)=O (stereo not given)
Second: NCC[C@@H](O)C(=O)N[C@@H]1C[C@H](N)[C@@H](O[C@H]2O[C@H](CN)[C@@H](O)[C@H](O)[C@H]2O)[C@H](O)[C@H]1O[C@H]1O[C@H](CO)[C@@H](O)[C@H](N)[C@@H]1O
The activity of the first is higher: 1.37% for the first, -0.91% for the second.

First: c1cncc(CNc2ccnc(-c3ccc4c(c3)OCO4)n2)c1
Second: CC1CN(C(=O)c2ccc3c(c2)OCO3)OC(c2ccccc2)O1 (stereo not given)
The activity of the first is lower: 3.58% for the first, 8.07% for the second.

Going from Cc1ccc2nc(C)c3c(c2c1)N(c1ccccc1)CC3 to CCOc1cccc(C(=O)Nc2cnn(Cc3ccccc3)c2)c1, the activity falls from 8.49% to -1.52%.

First: Cc1ccc(C(=O)NC(C)C(c2cccs2)N2CCOCC2)cc1C (stereo not given)
Second: Cc1ccc(C(=O)Oc2coc(CSc3nnc(NC(=O)c4cccs4)s3)cc2=O)cc1C
The activity of the first is lower: -7% for the first, 12.7% for the second.

First: CCOc1ccc(C(=O)Nc2nccs2)cc1[N+](=O)[O-]
Second: COCCSc1nnc(NC(=O)c2cc(OC)c(OC)cc2[N+](=O)[O-])s1
The activity of the first is higher: 13.7% for the first, 7.5% for the second.

Going from CSc1ccccc1C(=O)OCC(=O)N1CCN(C(C)=O)CC1 to CCC1(C)NC(=O)N(CC(=O)N2CCN(c3cccc(Cl)c3)CC2)C1=O (stereo not given), the activity rises from -6.48% to -2.92%.

Compared with COCCCNC(=O)Cn1cc(/C=C(\C#N)C(=O)N2CCN(c3ccccc3)CC2)c2ccccc21, CCc1ccc(-c2cc3c(=O)n(CC(=O)NCCCN4CCN(Cc5ccccc5)CC4)nc(C)n3n2)cc1 is higher in activity: 1.28% for the first, 2.85% for the second.

Compared with COc1ccc2c(c1)CCC/C2=N\OC(=O)c1ccccc1F, COc1ccc(C(=O)COC(=O)C(O)c2ccccc2)c(OC)c1 (stereo not given) is higher in activity: -4.23% for the first, 7.39% for the second.

First: COc1cc(NS(=O)(=O)c2ccc(NC(=O)c3ccc(S(=O)(=O)N4CCCCC4)cc3)cc2)ncn1
Second: CC(=O)c1ccc(N2CCN(S(=O)(=O)c3ccc4c(c3)CC(=O)N4C)CC2)cc1
The activity of the first is lower: -7.53% for the first, 1.85% for the second.

Compared with CCSC1=NCCN1S(=O)(=O)c1ccc(F)cc1, CCCc1nnc(NC(=O)CCC(=O)N2CCN(S(=O)(=O)c3ccc(OC)cc3)CC2)s1 is lower in activity: 8.78% for the first, -2.83% for the second.

First: N#Cc1ccc(-c2ccc(Cl)cc2)nc1Oc1ccc(F)cc1
Second: O=C(NCc1ccc(Cl)cc1)c1cc(=O)nc2sc(-c3ccccc3)nn12
The activity of the first is lower: 6.3% for the first, 7.32% for the second.

Going from CCCn1c(O)c(CN2CCCC(C)C2)c(C)c(C#N)c1=O (stereo not given) to CCN(CCCNC(=O)c1ccc2c(c1)NC(=O)CN2C)c1cccc(C)c1, the activity falls from 8.88% to -3.82%.

Compared with CCC(=O)c1c(CC)c2n3c1=CC[C@H]3CC(Br)C=2 (stereo not given in full), COC(=O)C[C@H]1C[C@@H]2c3cc(N(C)C)ccc3O[C@@H]2[C@H](CO)O1 is higher in activity: 2.99% for the first, 7.34% for the second.

First: COCCn1c(=NC(=O)c2ccccc2[N+](=O)[O-])sc2cc(S(C)(=O)=O)ccc21
Second: COc1ccc(N(CC(=O)Nc2cccc3ccccc23)S(C)(=O)=O)c(OC)c1
The activity of the first is higher: 3.08% for the first, 0.94% for the second.

Going from COc1ccc(C(=O)OCCN(C)C2CN(Cc3cn(Cc4cccc(C)c4)nn3)S(=O)(=O)C2)cc1OC (stereo not given) to COC(=O)[C@@]12C[C@@H](CC(=O)NCCCCc3ccccc3)C(=O)N(CCc3ccc(OC)c(OC)c3)C1=CCC(C)(C)C2, the activity rises from -5.04% to 0.11%.

Compared with COc1ccc(C(=O)N2CCCN(C)CC2)c(OC)c1, COc1ccc(C(=O)CSc2nnnn2C)c(OC)c1 is lower in activity: 1.46% for the first, 1.25% for the second.

Compared with COc1ccc(CNC(=O)CCC(=O)Nc2nnc(C(C)C)s2)cc1, COCCCNC(=O)C1CCC(CNS(=O)(=O)c2ccc(OC)cc2)CC1 (stereo not given) is lower in activity: -2.06% for the first, -5.72% for the second.

Compared with CCc1ccc(Nc2ncc3c(n2)CC(c2ccco2)CC3=O)cc1 (stereo not given), Cc1cccc(C(=O)Nc2ccccc2C(=O)NCc2cccnc2)c1 is lower in activity: 2.68% for the first, 0.06% for the second.

First: O=C(Nc1cccc(-n2cnnn2)c1)c1cccnc1
Second: O=C(NCc1ccc2c(c1)OCO2)c1c(O)nc2sccn2c1=O
The activity of the first is higher: 1.66% for the first, -1.37% for the second.

First: CCN1C(=O)/C(=C\N2CCOCC2)SC1=S
Second: COc1ccc(S(=O)(=O)N2CCOCC2)cc1C(=O)NC1CCCCC1
The activity of the first is higher: 2.02% for the first, -1.23% for the second.

Compared with COCc1c(C(=O)N/N=C/C2CC=CCC2)nnn1-c1nonc1N (stereo not given), CC1=CC[C@H](C(C)(C)O)CC1 is higher in activity: -3.01% for the first, 1.53% for the second.

For Cc1c(-c2ccccc2)nc(N)c(C#N)c1-c1cccs1, the activity was 29.3% (active).
For CCOc1cccc(NC(=O)Cn2nc(-c3ccc4c(c3)OCCO4)ccc2=O)c1, the activity was 52.4% (active).
CC1(C)Cc2nc3sc4c(SCC(=O)NC(c5ccccc5)c5ccccc5)ncnc4c3cc2CO1 was tested, and the activity was 199% (active).
In the case of COC(=O)c1c(NC(C)=O)sc(C(=O)Nc2ccccc2OC)c1C, the activity is reported as 32.9% (active).
With COc1ccccc1N1CCN(CC(=O)Nc2ccnn2C2CCCC2)CC1 the activity was 15.8% (active).
In the case of CCC(C)C1(C2CCCC2)NC(=O)NC1=O (stereo not given), the activity is reported as 16.3% (active).
For Cc1ccc(C(=O)Nc2nnc(-c3cccs3)s2)cc1C, the activity was 22.5% (active).
With CCOc1cccc(C(=O)Nc2nnc(-c3cccs3)s2)c1 the activity was 23.2% (active).
COc1nc(-c2ccc(Cl)cc2)ccc1-c1noc(-c2cccs2)n1 was tested, and the activity was 56.6% (active).
Cn1c(=NC(=O)c2ccc3c(c2)OCCO3)sc2cc(S(C)(=O)=O)ccc21 was tested, and the activity was 22.9% (active).
In the case of CC(=O)c1ccc(S(=O)(=O)N2CCN(c3nc4c(C)c(C)ccc4cc3C#N)CC2)cc1, the activity is reported as 223% (active).
In the case of COc1ccc(Cc2nnc(NC(=O)c3ccc(OC)cc3OC)s2)cc1, the activity is reported as 45.2% (active).
COC(=O)c1sc(NC(=O)c2ccc(OC)cc2OC)nc1C was tested, and the activity was 28.7% (active).
COc1ccc(C(=O)Nc2cccc(NC(=O)c3ccc(OC)cc3OC)n2)c(OC)c1 was tested, and the activity was 22.5% (active).
For Cc1ccc(-n2nc3cc(C)c(NC(=O)c4cccnc4)cc3n2)cc1, the activity was 36.7% (active).
In the case of CCN1C(=O)/C(=C\N2CCN(c3cccc(Cl)c3)CC2)SC1=S, the activity is reported as 877% (active).
O=C(NCc1ccc(Cl)cc1)c1cc2c(nc3sccn32)s1 was tested, and the activity was 25.1% (active).
With COc1ccc(S(=O)(=O)N2CCOCC2)cc1C(=O)Nc1nc2ccccc2s1 the activity was 46.8% (active).
